Most compounds without a hit are left out; they make up all but 2.3% or so of the library.
CHO-K1 Ca antag: nonselective inhibitor or artifact in parental CHO-K1 cells. ATP-induced calcium, Fluo-8 fluorescence. inhibition, % at 3 µM. hit rate 0.6% among 360,000;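 active = inhibition above a per-plate cutoff, the plate's mean sample inhibition plus 3 SD, cut at about 24% in these data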
M1 ag: human M1 muscarinic receptor agonism; hit rate 0.33% among 360,000; AID 588814; CHO-K1 hM1, Fluo-8 calcium fluorescence, agonist mode; 0% DMSO, 100% acetylcholine EC100; P11229; activation, % at 3 µM;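 active = activation above the run's mean compound activation plus 3 SD, cut at about 16% in these data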;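 also: peak over basal fluorescence ratio within a 140 s kinetic read after compound addition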
Target sequence (P11229 whole entry, looked up): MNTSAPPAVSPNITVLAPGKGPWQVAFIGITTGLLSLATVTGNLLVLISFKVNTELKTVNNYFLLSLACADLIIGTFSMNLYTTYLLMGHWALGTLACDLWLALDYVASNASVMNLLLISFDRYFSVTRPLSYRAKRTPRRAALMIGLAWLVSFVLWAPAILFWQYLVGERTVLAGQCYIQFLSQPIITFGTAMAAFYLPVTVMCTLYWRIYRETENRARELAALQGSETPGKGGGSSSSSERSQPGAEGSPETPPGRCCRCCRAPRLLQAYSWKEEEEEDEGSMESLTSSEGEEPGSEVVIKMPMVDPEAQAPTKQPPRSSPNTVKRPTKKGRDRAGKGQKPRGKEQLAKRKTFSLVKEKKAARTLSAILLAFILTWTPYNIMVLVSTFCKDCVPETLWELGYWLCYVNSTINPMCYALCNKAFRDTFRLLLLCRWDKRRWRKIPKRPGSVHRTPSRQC
CHO-K1 Ca ag: nonselective activator or artifact in parental CHO-K1 cells; Fluo-8 calcium fluorescence; scaled to maximal ATP response, vehicle zero; activation, % at 3 µM; hit rate 0.48% among 360,000; in the data active = activation above about 15%;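 also: untransfected CHO-K1 host cells lacking M1 receptor as counterscreen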
M1 PAM: human CHRM1 positive allosteric modulation | P11229 | CHO-K1 hM1, Fluo-8 calcium fluorescence, ACh EC20; 0% = ACh EC20, 100% = maximal ACh | activation, % at 3 µM | hit rate 0.088% among 360,000 | AID 588819; in the data active = activation above about 19%, passing the limit was not always enough
CHRM1 antagonist: blocks human M1 muscarinic receptor. AID 588852. CHO-K1 hM1, Fluo-8 calcium fluorescence, ACh EC80 antagonist. hit rate 1.3% among 360,000. inhibition, % at 3 µM;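 active = percent inhibition above its own plate's cutoff, namely the mean of that plate's compound wells plus 3 SD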;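 also: peak over basal fluorescence ratio during 140 s after agonist addition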
CHO-K1 Ca PAM: counter-screen for M1 PAMs: effect in parental CHO-K1 cells; ATP EC20, Fluo-8 calcium fluorescence; 0% at ATP EC20, 100% at ATP max; activation, % at 3 µM; hit rate 0.02% among 360,000;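 active = activation above the run cutoff, the mean activation of all test compounds plus 3 SD, cut at about 40% in these data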;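 also: peak over basal fluorescence ratio in a 140 s read after ATP addition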
Numbers stand for hits; i = inactive; nt = not tested or not shown.

SMILES | CHO-K1 Ca antag | M1 ag | CHO-K1 Ca ag | M1 PAM | CHRM1 antagonist | CHO-K1 Ca PAM
COc1ccc(C(c2nnnn2C2CCCCC2)N2CCN(C/C=C/c3ccccc3)CC2)cc1 (centres undefined) | i | i | i | i | 87 | i
COc1ccc(C)cc1NC(=O)CN1CCN(S(=O)(=O)c2ccc3ccccc3c2)CC1 | i | i | i | i | i | i
CCc1cccc(NS(=O)(=O)c2c(C)nc3sc(CC)nn3c2=O)c1 | i | i | i | i | 72.6 | i
CC1c2ccccc2SC(CCCN(C)C)c2ccccc21 (centres undefined) | i | i | i | i | i | i
Cc1ccc(OCC(=O)Nc2ccc(S(=O)(=O)N3CCCCC3)cc2)c([N+](=O)[O-])n1 | i | i | i | i | 45 | i
O=C(Nc1cccc(CNCCc2c[nH]c3ccccc23)c1)c1ccccc1Cl | i | i | 27 | i | i | i
O=[N+]([O-])c1ccc(N2CCC(O)CC2)nc1 | 29 | i | i | i | i | i
CCS(=O)(=O)c1ccc(O)c(NC(=O)COc2ccc(OC)cc2)c1 | i | i | i | i | i | i
CCOCCCNC(=O)c1c[nH]c2ccc(OCC)cc2c1=O | i | i | i | i | i | i
COc1ccc(OC)c(S(=O)(=O)N2CCN(C(=O)c3ccco3)CC2)c1 | i | i | i | i | i | i
Cc1ccc(NC(=O)CNC(=O)c2ccco2)cc1 | i | i | i | i | i | i
O=S(=O)(c1ccccc1)N(CC1CO1)c1ccccc1 (centres undefined) | i | i | 15.7 | i | i | i
O=C(Cn1nc(C(=O)O)c2ccccc2c1=O)Nc1cccc(S(=O)(=O)N2CCOCC2)c1 | i | i | i | i | i | i
Cn1nc(C2CC2)cc1NC(=O)C1(C)CCN1C(=O)Cc1ccc(-c2ccccc2)cc1 (centres undefined) | i | i | i | i | 30 | i
NNC(=O)CNC(=O)Nc1n[nH]c(=S)s1 | i | i | i | i | i | i
Cc1oc(-c2cccs2)cc1C(=O)N1CCCC(C)(C(=O)O)C1 (centres undefined) | i | i | i | i | i | i
COC(=O)c1cccnc1-n1c(=O)c2cccnc2n(Cc2ccc([N+](=O)[O-])cc2)c1=O | i | 18 | i | i | i | i
NC1=NC[C@H](Cc2ccc(O)cc2)N1CCC12CC3CC(CC(C3)C1)C2 | i | i | i | i | 37 | i
C[C@H]1COC(=O)[C@@H](Cc2ccc(F)cc2)C/C=C\C[C@@H](CC(=O)N[C@@H](CO)Cc2ccccc2)C(=O)N1 | i | i | i | i | i | i
O=C(c1ccccc1)C(Nc1ccccn1)c1ccccc1 (centres undefined) | i | i | i | i | 35 | i
CN(C)C(=O)/C(=C/c1ccc(-c2cccc([N+](=O)[O-])c2)o1)NC(=O)c1ccccc1 | i | i | 22 | i | i | i
O=C(NCCCN1CCCCCC1)C1CCCN(S(=O)(=O)c2cccc3nsnc23)C1 (centres undefined) | i | i | i | i | i | i
COc1ccc(/C=N/OCC(=O)NCc2cccs2)c(OC)c1 | i | i | i | 35.9 | i | i
CCC(NC(=S)NCc1ccc(F)cc1)c1ccc(C(C)C)cc1 (centres undefined) | i | i | i | i | 97 | i
O=C(COc1ccc(S(=O)(=O)NC2CCCCC2)cc1)N1CCN(c2cccc(Cl)c2)CC1 | i | i | i | i | 26 | i
SMILES | CHO-K1 Ca antag | M1 ag | CHO-K1 Ca ag | M1 PAM | CHRM1 antagonist | CHO-K1 Ca PAM
COc1cc(/C=C/C(=O)CC(=O)/C=C/c2ccc(O)c(OC)c2)ccc1O | 29 | 19 | 19 | i | i | i
Fc1cccc(Cc2noc(CN3CCN(C4CCc5ccccc5C4)CC3)n2)c1 (centres undefined) | i | i | i | i | 72 | i
COc1ccccc1NS(=O)(=O)c1cccc(NC(=O)Nc2ccccc2)c1 | 37 | i | 18 | i | 59 | i
CS(=O)(=O)N1CCN(C(=O)C2c3ccccc3Oc3ccccc32)CC1 | i | i | i | i | 47 | i
COc1ccc(C(C)(C)C)cc1NS(=O)(=O)c1cccc2cccnc12 | i | i | i | 32.4 | i | i
CCOC(=O)c1cc(CC)sc1NC(=O)c1ccc(N2C(=O)CCC2=O)cc1 | i | i | i | i | i | i
O=C1OCCN1C(=O)[C@H]1[C@H](c2ccc(Cl)cc2)C(c2ccc(F)cc2)=NN1c1ccccc1 | i | i | i | i | i | i
Cc1ccc2[nH]cc(C(=O)CN3CCN(c4ccccc4F)CC3)c2c1 | i | i | 15.8 | i | i | i
Cc1ccccc1-c1cc2nc(NCc3ccc(N(C)C)cc3)n(C)c(=O)c2s1 | i | i | i | i | i | i
COc1ccc(N2CCN(C(=O)C3CC(=O)N(c4ccc(C)cc4)C3)CC2)cc1 (centres undefined) | i | i | i | i | i | i
O=C(Nc1ccc(Cl)c(Cl)c1)Nc1nccs1 | 33.6 | i | i | i | i | i
N#CC(=NCc1cccnc1)C1=C(O)c2ccccc2C1=O | i | i | i | i | i | i
COc1ccc(CCNC(=O)CN(c2cccc([N+](=O)[O-])c2)S(C)(=O)=O)cc1OC | i | i | i | i | i | i
Cc1nc2c(OCc3ccc(C(F)(F)F)cc3)cccn2c1N(C)C(=O)CCC1CCCC1 | i | i | i | i | i | i
CN(C)CCCNc1ncnc2scc(-c3ccccc3)c12 | i | i | i | i | 48 | i
O=[N+]([O-])c1cc([N+](=O)[O-])c(Oc2cccc3ccccc23)cc1NN1CCCCC1 | i | i | i | 29.6 | i | i
Nc1ccc2nc3c(=O)n(CCc4ccccc4)c(=O)[nH]c3nc2c1 | i | 53 | 53 | i | i | i
N#Cc1ccc(S(=O)(=O)N2CCCCC2c2cc(C(=O)NCc3ccccc3)no2)cc1 (centres undefined) | i | i | i | i | i | i
CCN(CC)c1ccc(/C=C/C(=O)C2C(=O)C=C(C)OC2=O)cc1 (centres undefined) | 44 | 134 | 50 | i | 56 | i
CCOc1ccccc1N(CC(=O)NC1CCCC1)C(=O)CNC(=O)c1cccs1 | i | i | i | i | i | i
O=C(NCc1ccccc1)C(c1ccccc1)N(Cc1ccc2c(c1)OCO2)C(=O)Cc1cccs1 (centres undefined) | i | i | i | i | 44.9 | i
CCN(C[C@H]1N[C@@](Cc2ccccc2)(C(=O)OC)[C@H]2C(=O)N(C)C(=O)[C@@H]12)C(=O)C1CCCCC1 | 26.4 | i | i | i | i | i
COc1ccc(CCNc2ncnc3cc(OC)c(OC)cc23)cc1OC | i | i | 16 | i | i | i

Assay outcomes (PubChem)
